The full data set covers some 7,900 targets. This sample favours those with a hit. About 0.6% of all pairs of compound and target were hits. Unmarked numbers belong to inactive results.
How the values were obtained:
Test in all cases: log2 fold change, soluble protein after heating vs DMSO (PISA); higher = thermal stabilisation; K562 cells, 10 uM, 30 min; active = over 0.2 and 3.5 SD of the protein, either way, in both replicates (recomputed)
[1] = compound: NC(=O)Nc1cc(-c2cccc(F)c2)sc1C(=O)N[C@H]1CCCNC1
Method in brief: (§1)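 K562 cells at 2×10^6 cells/mL were treated for 30 min with 10 μM compound, and aliquots were heated for 3 min over 48°C-58°C before pooling. Extraction used PBS with 0.5% NP-40 at 4°C, and soluble protein was the supernatant after 21,000xg for 90 min, measured by TMTpro 16plex LC-MS/MS with channel sums equalised. Thermal stability values, relative to control samples and from duplicates, are log2 fold changes.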

[2] = compound: NC(=O)c1cnc(N[C@@H]2CCCC[C@@H]2N)nc1Nc1cccc(-n2nccn2)c1
Method in brief: as §1

[3] = compound: NC1(c2ccc(-c3nc4ccn5c(=O)[nH]nc5c4cc3-c3ccccc3)cc2)CCC1
Method in brief: as §1

[4] = compound: NCC(=O)Nc1ccc(-n2nc(C(F)(F)F)cc2-c2ccc3c(ccc4ccccc43)c2)cc1
Method in brief: as §1

entinostat = compound: Nc1ccccc1NC(=O)c1ccc(CNC(=O)OCc2cccnc2)cc1 [entinostat]
Method in brief: as §1

vorinostat = compound: O=C(CCCCCCC(=O)Nc1ccccc1)NO [vorinostat]
Method in brief: as §1

citarinostat = compound: O=C(CCCCCCNC(=O)c1cnc(N(c2ccccc2)c2ccccc2Cl)nc1)NO [citarinostat]
Method in brief: as §1

silmitasertib = compound: O=C(O)c1ccc2c(c1)nc(Nc1cccc(Cl)c1)c1ccncc12 [silmitasertib]
Method in brief: as §1

[5] = compound: c1cc(OCCN2CCCCC2)cc(-c2n[nH]c3ccc(-c4nnc[nH]4)cc23)c1
Method in brief: as §1

[6] = compound: O=C1NC(=O)C(c2cnc3ccccn23)=C1c1cn2c3c(cc(F)cc13)CN(C(=O)N1CCCCC1)CC2
Method in brief: as §1

UniProt Q86UV5, sequence (Q86UV5 whole entry, looked up): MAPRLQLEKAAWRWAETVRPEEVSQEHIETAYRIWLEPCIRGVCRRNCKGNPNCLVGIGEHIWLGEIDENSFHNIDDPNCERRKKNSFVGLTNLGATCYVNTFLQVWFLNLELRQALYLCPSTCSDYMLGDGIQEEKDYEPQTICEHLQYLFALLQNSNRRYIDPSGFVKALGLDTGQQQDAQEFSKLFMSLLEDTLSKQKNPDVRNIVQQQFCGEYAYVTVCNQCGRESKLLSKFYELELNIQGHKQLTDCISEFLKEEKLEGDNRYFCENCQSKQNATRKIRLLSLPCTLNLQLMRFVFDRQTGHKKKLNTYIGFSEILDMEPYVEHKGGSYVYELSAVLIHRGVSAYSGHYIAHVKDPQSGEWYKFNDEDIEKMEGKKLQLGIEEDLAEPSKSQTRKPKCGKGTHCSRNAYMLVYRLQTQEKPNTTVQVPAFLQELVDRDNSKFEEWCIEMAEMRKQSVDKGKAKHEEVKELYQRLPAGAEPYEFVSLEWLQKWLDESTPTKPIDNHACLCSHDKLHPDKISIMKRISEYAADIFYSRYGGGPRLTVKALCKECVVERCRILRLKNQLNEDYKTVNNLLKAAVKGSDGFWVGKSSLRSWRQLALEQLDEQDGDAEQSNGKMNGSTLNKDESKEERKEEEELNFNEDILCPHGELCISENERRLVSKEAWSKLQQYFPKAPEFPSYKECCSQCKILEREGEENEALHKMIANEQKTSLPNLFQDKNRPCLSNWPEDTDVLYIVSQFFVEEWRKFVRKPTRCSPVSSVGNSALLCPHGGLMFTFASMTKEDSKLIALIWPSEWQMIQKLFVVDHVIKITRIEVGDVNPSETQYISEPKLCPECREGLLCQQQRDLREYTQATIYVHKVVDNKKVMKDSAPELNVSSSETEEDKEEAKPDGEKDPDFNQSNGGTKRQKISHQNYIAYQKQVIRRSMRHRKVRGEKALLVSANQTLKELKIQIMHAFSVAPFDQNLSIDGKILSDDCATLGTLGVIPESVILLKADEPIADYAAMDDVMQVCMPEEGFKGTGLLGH
UniProt Q8IZ69, sequence (Q8IZ69 whole entry, looked up): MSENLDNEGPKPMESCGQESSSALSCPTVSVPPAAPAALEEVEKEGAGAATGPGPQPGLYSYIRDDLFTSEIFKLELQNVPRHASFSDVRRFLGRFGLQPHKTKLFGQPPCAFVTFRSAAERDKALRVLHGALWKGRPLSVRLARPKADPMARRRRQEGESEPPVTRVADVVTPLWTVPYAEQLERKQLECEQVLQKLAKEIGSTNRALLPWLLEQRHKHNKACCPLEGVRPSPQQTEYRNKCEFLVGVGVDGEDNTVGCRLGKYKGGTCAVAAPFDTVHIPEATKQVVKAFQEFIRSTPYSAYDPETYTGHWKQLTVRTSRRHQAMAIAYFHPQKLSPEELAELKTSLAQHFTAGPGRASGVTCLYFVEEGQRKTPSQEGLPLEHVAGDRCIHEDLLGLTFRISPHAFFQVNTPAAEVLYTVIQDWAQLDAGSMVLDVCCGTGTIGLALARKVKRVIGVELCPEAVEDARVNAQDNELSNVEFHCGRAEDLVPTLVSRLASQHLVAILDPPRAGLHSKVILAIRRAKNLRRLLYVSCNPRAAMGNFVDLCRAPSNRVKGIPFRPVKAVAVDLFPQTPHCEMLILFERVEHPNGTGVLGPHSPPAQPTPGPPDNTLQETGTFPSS
UniProt P68366, sequence (P68366 whole entry, looked up): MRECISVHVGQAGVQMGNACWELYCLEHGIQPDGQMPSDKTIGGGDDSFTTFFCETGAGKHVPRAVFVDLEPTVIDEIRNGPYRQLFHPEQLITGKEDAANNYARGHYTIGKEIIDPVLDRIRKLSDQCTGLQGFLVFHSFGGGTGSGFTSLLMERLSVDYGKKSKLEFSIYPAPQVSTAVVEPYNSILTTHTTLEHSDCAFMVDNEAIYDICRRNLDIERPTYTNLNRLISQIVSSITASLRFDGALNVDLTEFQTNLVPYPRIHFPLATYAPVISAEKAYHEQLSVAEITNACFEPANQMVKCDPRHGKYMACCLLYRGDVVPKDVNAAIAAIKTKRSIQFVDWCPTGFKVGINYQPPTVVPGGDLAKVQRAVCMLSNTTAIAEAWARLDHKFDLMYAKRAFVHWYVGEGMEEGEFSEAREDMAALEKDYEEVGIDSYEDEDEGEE
UniProt P61960, sequence (P61960 whole entry, looked up): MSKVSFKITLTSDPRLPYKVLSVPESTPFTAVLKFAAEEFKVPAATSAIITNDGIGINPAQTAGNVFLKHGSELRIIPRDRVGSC
UniProt P51809, sequence (P51809 whole entry, looked up): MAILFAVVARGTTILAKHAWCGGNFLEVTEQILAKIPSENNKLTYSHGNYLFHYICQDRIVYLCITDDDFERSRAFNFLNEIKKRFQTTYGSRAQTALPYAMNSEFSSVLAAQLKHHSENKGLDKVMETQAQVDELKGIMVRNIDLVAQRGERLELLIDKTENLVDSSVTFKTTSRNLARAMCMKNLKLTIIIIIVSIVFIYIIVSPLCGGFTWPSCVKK
UniProt Q8NEZ2, sequence (Q8NEZ2 whole entry, looked up): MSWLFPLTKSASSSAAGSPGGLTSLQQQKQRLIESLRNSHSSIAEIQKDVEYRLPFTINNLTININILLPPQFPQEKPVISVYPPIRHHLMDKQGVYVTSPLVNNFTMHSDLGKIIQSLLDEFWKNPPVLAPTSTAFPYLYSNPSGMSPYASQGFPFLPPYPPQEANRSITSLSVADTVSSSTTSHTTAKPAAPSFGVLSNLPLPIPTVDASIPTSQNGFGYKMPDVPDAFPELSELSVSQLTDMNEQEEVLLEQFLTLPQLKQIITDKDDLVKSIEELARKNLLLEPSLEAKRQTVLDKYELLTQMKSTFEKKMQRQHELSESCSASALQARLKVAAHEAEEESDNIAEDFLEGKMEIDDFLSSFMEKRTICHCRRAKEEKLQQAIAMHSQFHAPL
UniProt Q9BZM6, sequence (Q9BZM6 whole entry, looked up): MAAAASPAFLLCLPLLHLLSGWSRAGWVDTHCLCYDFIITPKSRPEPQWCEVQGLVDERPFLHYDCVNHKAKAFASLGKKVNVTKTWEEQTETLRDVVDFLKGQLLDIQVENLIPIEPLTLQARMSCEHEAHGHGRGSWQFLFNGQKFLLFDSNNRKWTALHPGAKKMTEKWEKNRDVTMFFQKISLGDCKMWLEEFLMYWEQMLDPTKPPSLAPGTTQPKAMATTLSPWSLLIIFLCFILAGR
UniProt P11388, sequence (P11388 whole entry, looked up): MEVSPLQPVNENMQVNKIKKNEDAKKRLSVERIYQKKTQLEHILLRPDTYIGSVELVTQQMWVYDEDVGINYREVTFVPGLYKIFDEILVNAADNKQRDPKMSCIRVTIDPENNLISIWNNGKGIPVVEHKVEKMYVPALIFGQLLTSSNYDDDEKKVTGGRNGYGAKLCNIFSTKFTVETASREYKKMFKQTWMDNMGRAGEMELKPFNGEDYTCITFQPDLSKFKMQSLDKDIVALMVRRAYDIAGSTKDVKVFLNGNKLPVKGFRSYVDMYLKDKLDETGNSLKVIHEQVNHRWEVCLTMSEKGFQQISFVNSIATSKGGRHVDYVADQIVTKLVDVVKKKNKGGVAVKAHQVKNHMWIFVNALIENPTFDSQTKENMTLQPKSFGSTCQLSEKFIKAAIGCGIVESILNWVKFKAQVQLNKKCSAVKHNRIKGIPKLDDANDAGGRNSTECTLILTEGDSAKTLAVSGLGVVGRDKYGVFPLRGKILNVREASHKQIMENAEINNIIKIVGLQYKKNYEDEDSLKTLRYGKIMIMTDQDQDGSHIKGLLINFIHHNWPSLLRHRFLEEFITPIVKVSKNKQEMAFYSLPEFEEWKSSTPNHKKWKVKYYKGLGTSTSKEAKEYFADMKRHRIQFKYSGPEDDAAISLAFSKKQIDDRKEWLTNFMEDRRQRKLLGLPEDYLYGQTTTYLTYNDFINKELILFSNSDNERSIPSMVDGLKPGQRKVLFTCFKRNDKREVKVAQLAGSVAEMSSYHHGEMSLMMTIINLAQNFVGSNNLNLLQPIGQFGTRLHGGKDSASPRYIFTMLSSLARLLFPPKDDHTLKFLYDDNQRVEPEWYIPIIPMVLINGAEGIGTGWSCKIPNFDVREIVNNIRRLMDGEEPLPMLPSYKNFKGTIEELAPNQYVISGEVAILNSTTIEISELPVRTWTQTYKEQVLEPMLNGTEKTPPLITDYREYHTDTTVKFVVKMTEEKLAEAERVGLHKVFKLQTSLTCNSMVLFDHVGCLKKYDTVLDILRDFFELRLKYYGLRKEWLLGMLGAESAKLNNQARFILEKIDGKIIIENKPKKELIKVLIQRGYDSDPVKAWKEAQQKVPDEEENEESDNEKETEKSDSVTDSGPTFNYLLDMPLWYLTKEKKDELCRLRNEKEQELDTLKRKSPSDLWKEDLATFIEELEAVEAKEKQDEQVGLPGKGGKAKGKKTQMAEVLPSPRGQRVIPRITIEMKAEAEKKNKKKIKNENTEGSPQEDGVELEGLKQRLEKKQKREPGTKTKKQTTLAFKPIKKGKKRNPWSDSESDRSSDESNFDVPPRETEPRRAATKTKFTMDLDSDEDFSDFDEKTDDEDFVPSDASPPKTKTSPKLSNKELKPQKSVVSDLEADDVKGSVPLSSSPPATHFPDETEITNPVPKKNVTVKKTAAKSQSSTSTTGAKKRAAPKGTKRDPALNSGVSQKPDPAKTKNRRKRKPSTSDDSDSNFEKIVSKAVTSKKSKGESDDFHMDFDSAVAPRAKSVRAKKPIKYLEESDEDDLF
UniProt Q15906, sequence (Q15906 whole entry, looked up): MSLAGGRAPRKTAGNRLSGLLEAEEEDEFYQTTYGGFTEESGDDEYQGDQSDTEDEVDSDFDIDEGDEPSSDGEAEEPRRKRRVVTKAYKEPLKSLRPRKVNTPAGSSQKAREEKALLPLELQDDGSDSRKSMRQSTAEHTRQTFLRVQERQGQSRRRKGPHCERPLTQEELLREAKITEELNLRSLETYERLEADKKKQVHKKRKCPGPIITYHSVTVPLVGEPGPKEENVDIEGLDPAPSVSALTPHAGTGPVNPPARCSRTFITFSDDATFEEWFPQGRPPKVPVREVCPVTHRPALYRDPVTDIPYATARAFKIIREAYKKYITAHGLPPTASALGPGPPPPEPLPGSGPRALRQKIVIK

Row | Target | log2 fold change [1] | log2 fold change [2] | log2 fold change [3] | log2 fold change [4] | log2 fold change (entinostat) | log2 fold change (vorinostat) | log2 fold change (citarinostat) | log2 fold change (silmitasertib) | log2 fold change [5] | log2 fold change [6]
1 | UBE2D1 (UniProt P51668) | 0.119 | 0.042 | -0.143 | -0.039 | -0.168 | 0.164 | 0.062 | 0.049 | 0.011 | 
2 | VPS72 isoform 2 (UniProt Q15906) | 0.092 | -0.226 | -0.117 | 0.037 | -0.032 |  | 0.102 | 0.199 | -0.116 | -0.157
3 | USP48 isoform 8 (UniProt Q86UV5) | -0.077 | 0.002 | -0.235 | -0.125 | 0.351 | 0.178 | 0.177 | 0.094 | -0.157 | -0.177
4 | WDR4 (UniProt P57081) | -0.094 | 0.021 | -0.089 | -0.003 | -0.04 | -0.009 | 0.046 | -0.038 | -0.011 | -0.161
5 | UHRF1BP1L (UniProt A0JNW5) | -0.004 | -0.017 | -0.028 | 0.055 | -0.024 | -0.035 | -0.032 | 0.015 | -0.013 | -0.052
6 | TMEM179B (UniProt Q7Z7N9) | -0.235 | 0.079 | -0.255 |  | 0.04 | -0.156 | -0.019 | -0.043 | -0.112 | -0.173
7 | TRAPPC2L (UniProt Q9UL33) | 0.005 | -0.025 | -0.126 | 0.054 | 0.008 | 0.068 | 0.031 | 0.037 | -0.099 | -0.047
8 | TMEM41A (UniProt Q96HV5) | -0.005 | -0.053 | 0.002 | -0.066 | -0.027 | 0.09 | 0.04 | -0.015 | -0.059 | -0.018
9 | WASHC2C, A0A096LPC5 | -0.084 | -0.208 | -0.06 | -0.058 | -0.015 | -0.209 | -0.113 | 0.361 | -0.151 | 0.001
10 | TRMT2A (UniProt Q8IZ69) | -0.031 | -0.128 | -0.091 | -0.003 | 0.022 | 0.03 | -0.03 | -0.003 | -0.062 | 0.018
11 | TXNL4B (UniProt Q9NX01) | 0.098 | -0.112 | -0.035 | 0.709 (active) | -0.024 | 0.02 | 0.029 | 0.118 | 0.117 | 
12 | TPP1 (UniProt O14773) | -0.036 | -0.037 | -0.174 | -0.08 | 0.036 | 0.031 | 0.035 | -0.036 | -0.091 | -0.014
13 | UFM1 (UniProt P61960) | 0.045 | -0.135 | -0.073 | -0.056 | 0.004 |  | 0.056 | -0.033 | 0.015 | -0.083
14 | UNC119B (UniProt A6NIH7) | -0.094 | 0.039 | 0.146 | 0.038 | 0.012 | -0.055 | 0.043 | 0.031 | 0.005 | 
15 | VPS37A (UniProt Q8NEZ2) | -0.066 | -0.021 | -0.317 | -0.051 | 0.121 | 0.113 |  | 0.02 |  | -0.198
16 | WDR43 (UniProt Q15061) | 0.023 | 0.03 | 0.068 | -0.023 | -0.029 | -0.078 | 0.007 | 0.051 | -0.027 | -0.007

Row | Target | log2 fold change [1] | log2 fold change [2] | log2 fold change [3] | log2 fold change [4] | log2 fold change (entinostat) | log2 fold change (vorinostat) | log2 fold change (citarinostat) | log2 fold change (silmitasertib) | log2 fold change [5] | log2 fold change [6]
17 | UBIAD1 (UniProt Q9Y5Z9) | -0.089 | 0 | 0.055 | -0.122 | -0.076 | -0.075 | -0.301 | 0.013 | 0.181 | 
18 | TMEM63B (UniProt Q5T3F8) | 0.069 | 0.059 | -0.153 | 0.052 | 0.07 | -0.008 | -0.024 | 0.001 | -0.021 | -0.037
19 | UCHL5 isoform 3 (UniProt Q9Y5K5) | 0.037 | 0.156 | -0.277 | 0.05 | 0.098 |  | 0.113 | -0.002 | -0.028 | -0.054
20 | ULBP1 (UniProt Q9BZM6) | -0.045 | 0.026 | -0.227 | -0.039 | 0.099 |  |  | 0.013 |  | -0.188
21 | WEE1 (UniProt P30291) | -0.455 | 0.205 | 0.04 | -0.045 | 0.47 | 0.05 |  | -0.122 |  | 0.089
22 | WDR61 (UniProt Q9GZS3) | -0.013 | -0.058 | -0.102 | -0.069 | -0.052 | 0 | 0.028 | -0.005 | -0.057 | -0.045
23 | TMEM9B (UniProt Q9NQ34) | -0.025 | 0.004 | -0.093 | -0.111 | 0.025 | 0.051 | 0.023 | 0.038 | -0.121 | 0.043
24 | VAMP7 (UniProt P51809) | -0.029 | 0.001 | -0.176 | -0.069 | 0.009 | 0.025 | 0.086 | 0.027 | 0.026 | -0.058
25 | VDAC1 (UniProt P21796) | 0.025 | 0 | 0.008 | 0.019 | -0.002 | -0.044 | 0.039 | -0.015 | -0.009 | -0.019
26 | VPS51 (UniProt Q9UID3) | -0.02 | -0.119 | -0.082 | -0.048 | 0.07 | -0.035 | -0.002 | 0.068 | 0.1 | 0.022
27 | TTI2 (UniProt Q6NXR4) | 0.024 | -0.038 | 0.016 | -0.074 | -0.004 |  | -0.035 | -0.047 | -0.023 | 0.059
28 | USO1 isoform 2 (UniProt O60763) | -0.009 | 0 | -0.101 | -0.024 | 0.032 | 0.018 | 0.032 | 0.059 | -0.013 | -0.035
29 | TUBA4A (UniProt P68366) | 0.004 | -0.02 | -0.063 | 0.028 | -0.024 | 0.062 | 0.031 | -0.065 | 0.009 | -0.059
30 | TOP2A isoform 4 (UniProt P11388) | 0.159 | 0.058 | 0.307 | 0.19 | -0.042 | 0.034 | -0.112 | 0.255 | -0.205 | 0.296
31 | TRIM44 (UniProt Q96DX7) | 0 | -0.037 | -0.048 | 0.02 | -0.048 | 0.015 | 0.008 | 0.045 | -0.083 | 

From the supplement of paper PMC10849652
